Source: PubChem BioAssay
Most compounds without a hit are left out; they make up all but 4.6% or so of the library.
TIM10 inh – inhibits growth of TIM10 yeast strain. S. cerevisiae TIM10 strain growth, BacTiter-Glo luminescence, 24 h. inhibition, % at 10 µM. hit rate 1.4% among 330,000. AID 463195;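 active means inhibition of 40% or more at the single tested concentration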;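 further: wild-type TIM10 isogenic control strain grown at permissive 25 °C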
tim10-1 inh – inhibits growth of tim10-1 mutant yeast. S. cerevisiae tim10-1 ts strain growth, BacTiter-Glo, 24 h. inhibition, % at 20 µM. hit rate 2.2% among 330,000. AID 463190;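 active means inhibition of at least 40%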;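 further: mutant grown at 25 °C; 0% = DMSO wells with yeast and 100% = wells holding no yeast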
PfHsp90 yeast 2 – growth inhibition of yeast expressing Plasmodium Hsp90; S. cerevisiae expressing PfHsp90, BacTiter-Glo ATP, 48 h; yeast lacking PDR1 and PDR3 efflux regulators; inhibition, % at 9.4 µM; hit rate 0.32% among 310,000;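 active means every replicate shows inhibition above about 80%, whatever the replicate mean, limit read from the data; inconclusive means mean inhibition reaches the set limit but some replicate falls short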;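 further: 0% = DMSO neutral controls and 100% = 20 µM radicicol positive controls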
V-ATPase pHluor – alters yeast V-ATPase proton transport; S. cerevisiae, pHLuorin cytosolic pH fluorescence; response, % at 10 µM; hit rate 0.37% among 350,000; AID 504577; in the data active means response mostly above about 7.3%, no sharp cut-off; inactive means mostly below about 5.4%; further: actives read high
SKKanGAS inh – blocks kanamycin growth of S. pyogenes SKKanGAS strain; BacTiter-Glo, 6 h; inhibition, % at 7.5 µM; hit rate 1.3% among 300,000; AID 1662;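 active means mean replicate score, as percent of positive control median, at least 50; inconclusive means mean below 50 but one replicate at or above 50; inactive means mean and every replicate below 50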;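 further: strain carries kanamycin resistance gene driven by streptokinase promoter and grows in 40 µg/ml kanamycin; loss of luminescence reflects streptokinase promoter inhibition or plain growth inhibition; 0% = median of DMSO wells and 100% = positive control at its reference dose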
tim23-1 inh – growth inhibitors of tim23-1 mutant yeast; AID 463212; hit rate 1.3% among 330,000; inhibition, % at 20 µM; S. cerevisiae tim23-1 growth, BacTiter-Glo luminescence, 24 h;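 active means growth inhibition of the mutant yeast at or above 50%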;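 further: temperature-sensitive mutant grown at 25 °C; plate controls were DMSO-treated mutant yeast for no effect and medium wells lacking yeast for full effect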
* marks the source's active call; other numbers are inactive results; ? = inconclusive; nt = no result given; + = active, no number.

SMILES	TIM10 inh	tim10-1 inh	PfHsp90 yeast 2	V-ATPase pHluor	SKKanGAS inh	tim23-1 inh
CCOC(=O)/C=C/C(=O)Nc1ccc(S(=O)(=O)N2CCc3ccccc32)cc1	22	37	1	-1	-4	31
O=C(N/N=C/c1ccccn1)c1ccc(Br)cc1	3	-13	24	5	-3	-38
Cc1ccc(C(=O)Nc2nnc(-c3ccco3)o2)cc1C	25	39	-13	-1	?	11
Cc1ccc(C(=O)CC(=O)c2ccccc2)cc1	9	12	13	3	53*	27
O=C(N/N=C/c1ccc(Br)cc1)c1ccc(NC(=O)c2ccccc2)cc1	nt	nt	-10	1	nt	nt
CCCCOc1ccc(NS(=O)(=O)c2ccc(-n3cnnn3)cc2)cc1	-3	4	-11	1	-5	6
Cc1ccc2c(c1)-c1nc3ccccc3cc1C2=NC1CCCCC1	nt	nt	26	3	nt	nt
CCCCN1C(=O)C(=O)N(c2ccccc2)C1=S	7	-3	1	8.8*	2	11
CCCCCCCC(=O)NNC(=O)c1c(O)c2ccccc2n(CCC)c1=O	-4	-9	25	2	111*	17
CCC(=O)N(C)C[C@H]1Oc2cc(-c3ccccc3F)ccc2S(=O)(=O)N([C@H](C)CO)C[C@H]1C	nt	nt	nt	-4	nt	nt
COc1cccc(CN(CC(=O)NCc2ccccc2)C(=O)c2csnn2)c1	-7	6	-13	-4	16	1
Brc1cc(Br)c2nc(-c3cccs3)ccc2c1	3	15	-1	6	11	5
Cc1ccccc1-n1nc(C(=O)c2cccs2)cc(-c2nc3ccccc3[nH]2)c1=N	29	36	nt	-3	86*	25
C=C(C)COc1ccc(-c2nc(N)ncc2-c2ccc(Cl)cc2)c(O)c1	-5	-13	-18	4	99*	25
Cc1nc(SCc2cccc(F)c2)c2oc3ccccc3c2n1	-4	5	-36	1	55*	-1
COCCN1Cc2cc3cc(C)ccc3nc2SC1=Nc1cccc(OC)c1	9	5	-24	-1	18	27
Cc1cccc(NC(=O)C(=O)NNC(=O)c2ccc(C(C)(C)C)cc2)c1	-31	-75	-32	1	85*	-42
Cc1ccc(CNC(=O)CN(C)C2=NS(=O)(=O)c3ccccc32)cc1	15	20	23	6	nt	16
COc1ccccc1C1CC(=O)Oc2cc(C)cc(C)c21 (stereo not drawn)	1	17	3	2	nt	42
N=C1S/C(=C\c2ccco2)C(=O)N1c1nccs1	21	-12	-84	1	81*	8
CC(C)(C)c1cc(-c2nc(N)nc(N)n2)c(O)c(C(C)(C)C)c1	30	-38	+	1	nt	-100
COc1ccc(NC(=O)COC(=O)C2CCN(S(=O)(=O)c3ccccc3)CC2)cc1Cl	8	22	-21	-4	-4	24
O=c1oc(-c2ccccc2)nc2sc3c(c12)CCCC3	-4	16	-10	-1	-2	10
COc1ccc2nc(NC(=O)c3ccc(NS(=O)(=O)c4cccs4)cc3)sc2c1	11	8	8	1	63*	3
O=[N+]([O-])c1ccc(O)c(/C=N/Nc2nc3ccccc3[nH]2)c1	13	10	20	-4	71*	7
SMILES	TIM10 inh	tim10-1 inh	PfHsp90 yeast 2	V-ATPase pHluor	SKKanGAS inh	tim23-1 inh
Cc1cccc(C)c1N/C=C/c1onc(C)c1[N+](=O)[O-]	-8	2	13	3	-2	2
O=C(NNC(=S)NC(=O)c1ccco1)c1ccc(NC(=O)c2ccccc2)cc1	8	21	9	1	61*	17
CC1CCN(C(=O)N2c3ccccc3Sc3ccccc32)CC1	-1	5	-7	2	54*	31
O=C1C2C3C=CC(C3)C2C(=O)N1/N=C/c1cn(Cc2ccccc2)c2ccccc12 (stereo not drawn)	-10	12	28	13*	5	17
O=C(Nc1cccc2c1CCCC2)c1cc([N+](=O)[O-])ccc1Cl	21	15	10	9.7*	-1	36
COc1ccc(C(C)=O)cc1COc1ccc(Cl)cc1Cl	27	19	0	-1	4	15
Cc1ccc(CN2CC(C(=O)Nc3nnc(SCc4c(Cl)cccc4Cl)s3)CC2=O)cc1 (stereo not drawn)	11	35	-39	-3	79*	11
Brc1ccc2ncc(Br)cc2c1	5	10	5	-3	-2	2
O=C1c2ccc(-c3ccc4c(c3)C(=O)N(CCO)C4=O)cc2C(=O)N1CCO	-2	-9	-3	1	5	12
c1ccc(OCc2nc3c4c(ncn3n2)-c2ccccc2CC42CCCC2)cc1	-26	-17	-7	1	52*	-6
Cc1[nH]n(-c2ccc(Br)cc2)c(=O)c1/C=N/NC(=O)c1ccccc1	-66	-42	19	-1	90*	27
FC(F)Sc1ccc(NC(=S)NC(c2ccccc2)c2ccccc2)cc1	12	8	-21	1	126*	1
Cc1sc2nc(-c3ccncc3)[nH]c(=O)c2c1-c1ccccc1	15	9	nt	nt	4	31
Cc1ccc(Cl)cc1N1CCN(Cc2nc3c(c(=O)[nH]c(=O)n3C)n2Cc2ccccc2F)CC1	3	30	-17	-1	79*	36
CC(C)OC(=O)c1ccc(NCc2cc(O)ccc2O)cc1	nt	nt	87*	4	nt	nt
Fc1ccc(/C=C2\CCCC3=C2Nc2ncnn2C3c2ccc(F)cc2)cc1 (stereo not drawn)	37	38	nt	6	64*	32
CCC(C)[C@H](N)C(=O)NC[C@H]1CC[C@H](C(=O)N[C@@H](Cc2ccccc2)C(=O)O)CC1 (stereo partly drawn)	12	4	-9	-2	1	3
